Holding throughout (experiment): PBM binding z-score (relative to random genomic background probes); higher = stronger binding; sequences stand for … in GC…GCGATTGACAGCGTAGAATGAAGG
Test [1] deals with RARb homodimer (NR concentration 270 nM). In outline:
(§1)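 Binding z-scores take random background probes as their reference. They come from custom Agilent 4×180K protein-binding microarrays incubated 1 h with ligand-free nuclear receptor dimers, with antibodies against each partner (one per run) detecting binding. Scanned fluorescence was regression-normalized.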

Test [2] deals with RARg:RXRa (NR concentration 270 nM, RXRa partner concentration 90 nM). In short, it runs like this: as §1
The test system of test [3] is RARg homodimer (NR concentration 270 nM). In outline: as §1
The subject of test [4] is RXRa DBDmut IVT, anti-RXR (DBD mutation: RXRa K156A/R161A, NR concentration 90 nM). In outline:
as §1

In test [5] the test system is RXRa homodimer (NR concentration 180 nM). In short, it runs like this: as §1
The subject of test [6] is THRa:RXRa (NR concentration 90 nM, RXRa partner concentration 90 nM). In short, it runs like this: as §1
Test [7] concerns THRa homodimer (NR concentration 90 nM). In outline:
as §1

Test [8] has as its system VDR homodimer (NR concentration 270 nM). In outline: as §1

For AATACAGGGTCAGCGTAGGCCAGAGTACGCACAG, the PBM binding z-score in test [1] is 3.36; in test [2], 4.93; in test [3] it was 4.67; in test [4] it was 1.69; in test [5], 4.84; in test [6], 3.98. Besides, the values for the PBM binding z-score in test [7] and in test [8] were 0.9 and 1.65, respectively.
With CCTACTGGGCCCAGGTCATTGATCAGTCAAAGCA, the PBM binding z-score is 2.14 in test [1]; 2.06 in test [2]; 1.28 in test [3]; -0.46 in test [4]; 1.47 in test [5]; 2.93 in test [6]. Also, the PBM binding z-score is 2.15 in test [7] and 1.25 in test [8].
Consider TCTCGGAGGACAAGAAGGTCAGAGCTTTCCAGAG, for which the PBM binding z-score in test [1] was 3.34; in test [2], 2.76; in test [3], 3.26; in test [4], 0.905; in test [5], 1.69; in test [6] it was 2.09. The PBM binding z-score is 0.236 in test [7] and 0.789 in test [8].
In the case of ATACCAATGTGATCGTGAGGTCGTTGATACTAAC, the PBM binding z-score in test [1] was found to be 0.979; in test [2] it was 0.681; in test [3], 0.227; in test [4], 0.777; in test [5], 1.06; in test [6], 2.45. In addition, the PBM binding z-score in test [7] came to 2.24; in test [8] it was 2.83.
For the sequence CCTATTAGTTGACCATATGGGCAACCGAAGCTCG, the PBM binding z-score in test [1] was found to be 0.53; in test [2], 0.405; in test [3], 0.481; in test [4], 0.486; in test [5], 0.208; in test [6], 0.00602. The figures for the PBM binding z-score in test [7] and in test [8] were 0.303 and 0.527, respectively.
Turning to AGAATGAGGTTAAGATCAGCGAAACAGAATACAT, the PBM binding z-score stood at 0.64 in test [1]; 1.9 in test [2]; 1.45 in test [3]; 0.594 in test [4]; 2.39 in test [5]; 2.27 in test [6]. Also, the PBM binding z-score in test [7] is 0.587; in test [8] it was 0.524.
Consider GGAACGCGGGCAAGTTGATAGCAGAGTTTGATGG, for which the PBM binding z-score is -0.349 in test [1]; -0.36 in test [2]; -0.0011 in test [3]; 0.0062 in test [4]; -0.242 in test [5]; -0.844 in test [6]. Moreover, the PBM binding z-score in test [7] is -0.922; in test [8] it was -0.495.

Source of the values: the supplement of paper PMC6555819.
